Reference: the supplement of paper PMC10849652
The full data set covers some 7,900 targets. This sample favours those with a hit. About 0.6% of all pairs of compound and target were hits.

What was measured:
Experiment in all cases: log2 fold change, soluble protein after heating vs DMSO (PISA); higher = thermal stabilisation; K562 cells, 10 uM, 30 min; active = over 0.2 and 3.5 SD of the protein, either way, in both replicates (recomputed)
erlotinib = compound: C#Cc1cccc(Nc2ncnc3cc(OCCOC)c(OCCOC)cc23)c1 [erlotinib]
How it was run: (§1)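 K562 cells (2×10^6 cells/mL) were treated with 10 μM compound for 30 min, and aliquots were heated for 3 min over 48°C-58°C. Pooled aliquots were extracted in PBS with 0.5% NP-40 at 4°C, and the supernatant after 21,000xg for 90 min was measured by TMTpro 16plex LC-MS/MS with channel sums equalised. Reported thermal stability, relative to control samples and from duplicates, is a log2 fold change.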

[1] = compound: C/C(=N\NC(=O)C1=CC(=CC=C1)S(=O)(=O)N2CCOCC2)/C3=C(C=CC(=C3)Cl)O
How it was run: as §1

[2] = compound: C1=CC(=C(C=C1Cl)C2=NC3=NC=CN=C3C(=N2)NC4=CC=NC=C4)F
How it was run: as §1

[3] = compound: C1=CC(=CC=C1C2=NC3=C(N2)C=C(C=C3)C(=O)N)OC4=CC=C(C=C4)Cl
How it was run: as §1

[4] = compound: C1=CC2=C(C=CC(=C2)/C=C\3/C(=O)NC(=NCC4=CC=CS4)S3)N=C1
How it was run: as §1

[5] = compound: C1=CC2=NC=CN=C2C=C1/C=C/3\C(=O)NC(=O)S3
How it was run: as §1

[6] = compound: C1=CC=C(C=C1)C2=NC(=C(N2)C3=CC=NC=C3)C4=CC(=C(C=C4)Cl)O
How it was run: as §1

[7] = compound: C1=CC=C2C(=C1)C3=NNC4=CC=CC(=C43)C2=O
How it was run: as §1

[8] = compound: C1CCN(C1)C(=O)NC2=CC=CC(=C2)NC3=NC=C(C(=N3)NCCC4=CN=CN4)Br
How it was run: as §1

[9] = compound: C1CN(CCC1(CC2=CC=C(C=C2)Cl)N)C3=NC=NC4=C3C=CN4
How it was run: as §1

IRAK-1-4 Inhibitor I = compound: C1COCCN1CCN2C3=CC=CC=C3N=C2NC(=O)C4=CC(=CC=C4)[N+](=O)[O-] [IRAK-1-4 Inhibitor I]
How it was run: as §1

ibrutinib = compound: C=CC(=O)N1CCC[C@@H](n2nc(-c3ccc(Oc4ccccc4)cc3)c3c(N)ncnc32)C1 [ibrutinib]
How it was run: as §1

[10] = compound: CC(=O)c1cnc2ccc(-c3cc(Cl)c(O)c(Cl)c3)nc2c1N[C@H]1CC[C@H](CN(C)C)CC1
How it was run: as §1

ralimetinib = compound: CC(C)(C)Cn1c(N)nc2ccc(-c3[nH]c(C(C)(C)C)nc3-c3ccc(F)cc3)nc21 [ralimetinib]
How it was run: as §1

[11] = compound: CC(C)(O)CC(=O)NCCn1ccc2ncnc(Nc3ccc(Oc4cccc(C(F)(F)F)c4)c(Cl)c3)c21
How it was run: as §1

[12] = compound: CC(C)C1=C2N=C(C=C(N2N=C1)NCC3=CC=CC=C3)NCCCCCCN
How it was run: as §1

[13] = compound: CC(C)C[C@@H](C=O)NC(=O)[C@H](CC(C)C)NC(=O)[C@H](CC(C)C)NC(=O)OCc1ccccc1
How it was run: as §1

pinometostat = compound: CC(C)N(C[C@H]1O[C@@H](n2cnc3c(N)ncnc32)[C@H](O)[C@@H]1O)[C@H]1C[C@@H](CCc2nc3cc(C(C)(C)C)ccc3[nH]2)C1 [pinometostat]
How it was run: as §1

[14] = compound: CC1=C(C(CC(=O)N1)C2=CC=C(C=C2)C(F)(F)F)C(=O)NC3=C(C=C4C(=C3)C=NN4)F
How it was run: as §1

[15] = compound: CC1=C(C2=C(C=C1)C(=O)C3=CC=CC=C3N2CCCN)C
How it was run: as §1

Measured: log2 fold change

TGFBI (UniProt Q15582)
inactive: erlotinib 0.003 | [1] -0.018 | [2] 0.054 | [3] 0.009 | [4] 0.132 | [5] 0.034 | [6] 0.009 | [7] -0.133 | [8] -0.037 | [9] 0.029 | IRAK-1-4 Inhibitor I 0.026 | ibrutinib 0.149 | [10] 0.045 | ralimetinib -0.099 | [11] 0.244 | [12] -0.044 | [13] 0.05 | pinometostat -0.092 | [14] 0.115 | [15] -0.039

SNX1 (UniProt Q13596)
Sequence of UniProt Q13596 (Q13596 whole entry, looked up): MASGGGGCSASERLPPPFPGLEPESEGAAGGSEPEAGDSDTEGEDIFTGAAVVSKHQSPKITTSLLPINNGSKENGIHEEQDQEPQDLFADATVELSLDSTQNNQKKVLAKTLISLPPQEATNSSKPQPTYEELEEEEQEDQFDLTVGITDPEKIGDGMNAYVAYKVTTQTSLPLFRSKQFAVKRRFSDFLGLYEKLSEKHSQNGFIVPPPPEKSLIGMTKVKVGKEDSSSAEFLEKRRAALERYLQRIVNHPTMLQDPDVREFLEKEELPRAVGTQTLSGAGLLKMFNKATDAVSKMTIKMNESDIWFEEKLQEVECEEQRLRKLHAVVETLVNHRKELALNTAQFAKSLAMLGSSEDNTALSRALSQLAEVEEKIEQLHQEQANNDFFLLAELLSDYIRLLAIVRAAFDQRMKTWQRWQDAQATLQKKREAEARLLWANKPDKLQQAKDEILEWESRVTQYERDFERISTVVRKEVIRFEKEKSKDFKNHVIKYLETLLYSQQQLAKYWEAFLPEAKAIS
inactive: erlotinib 0.048 | [1] 0.034 | [2] 0.009 | [3] 0.055 | [4] 0.005 | [5] -0.035 | [6] -0.024 | [7] -0.118 | [8] 0.017 | [9] -0.03 | IRAK-1-4 Inhibitor I 0.022 | ibrutinib 0.022 | [10] -0.227 | ralimetinib 0.033 | [11] -0.288 | [12] -0.246 | [13] 0.034 | pinometostat 0.014 | [14] 0.015 | [15] 0.036

TAMM41 isoform 3 (UniProt Q96BW9)
inactive: erlotinib 0.047 | [1] 0.03 | [2] 0.058 | [3] -0.007 | [4] 0.061 | [5] 0.009 | [6] 0.045 | [7] 0.007 | [8] -0.007 | [9] 0.056 | IRAK-1-4 Inhibitor I 0.075 | ibrutinib 0.022 | [10] -0.061 | ralimetinib -0.04 | [11] -0.172 | [12] -0.214 | [13] 0.043 | pinometostat 0.015 | [14] 0.013 | [15] 0.169

SLC38A9 (UniProt Q8NBW4)
active: [12] -0.368
inactive: erlotinib 0.008 | [1] -0.023 | [2] -0.018 | [3] 0.02 | [4] 0.046 | [5] 0.063 | [6] -0.071 | [7] -0.011 | [8] -0.042 | [9] 0.055 | IRAK-1-4 Inhibitor I -0.028 | ibrutinib -0.005 | [10] -0.019 | ralimetinib 0 | [11] 0.089 | [13] 0.049 | pinometostat -0.023 | [14] 0.023 | [15] -0.1

SPG11 (UniProt Q96JI7)
Sequence of UniProt Q96JI7 (Q96JI7 whole entry, looked up): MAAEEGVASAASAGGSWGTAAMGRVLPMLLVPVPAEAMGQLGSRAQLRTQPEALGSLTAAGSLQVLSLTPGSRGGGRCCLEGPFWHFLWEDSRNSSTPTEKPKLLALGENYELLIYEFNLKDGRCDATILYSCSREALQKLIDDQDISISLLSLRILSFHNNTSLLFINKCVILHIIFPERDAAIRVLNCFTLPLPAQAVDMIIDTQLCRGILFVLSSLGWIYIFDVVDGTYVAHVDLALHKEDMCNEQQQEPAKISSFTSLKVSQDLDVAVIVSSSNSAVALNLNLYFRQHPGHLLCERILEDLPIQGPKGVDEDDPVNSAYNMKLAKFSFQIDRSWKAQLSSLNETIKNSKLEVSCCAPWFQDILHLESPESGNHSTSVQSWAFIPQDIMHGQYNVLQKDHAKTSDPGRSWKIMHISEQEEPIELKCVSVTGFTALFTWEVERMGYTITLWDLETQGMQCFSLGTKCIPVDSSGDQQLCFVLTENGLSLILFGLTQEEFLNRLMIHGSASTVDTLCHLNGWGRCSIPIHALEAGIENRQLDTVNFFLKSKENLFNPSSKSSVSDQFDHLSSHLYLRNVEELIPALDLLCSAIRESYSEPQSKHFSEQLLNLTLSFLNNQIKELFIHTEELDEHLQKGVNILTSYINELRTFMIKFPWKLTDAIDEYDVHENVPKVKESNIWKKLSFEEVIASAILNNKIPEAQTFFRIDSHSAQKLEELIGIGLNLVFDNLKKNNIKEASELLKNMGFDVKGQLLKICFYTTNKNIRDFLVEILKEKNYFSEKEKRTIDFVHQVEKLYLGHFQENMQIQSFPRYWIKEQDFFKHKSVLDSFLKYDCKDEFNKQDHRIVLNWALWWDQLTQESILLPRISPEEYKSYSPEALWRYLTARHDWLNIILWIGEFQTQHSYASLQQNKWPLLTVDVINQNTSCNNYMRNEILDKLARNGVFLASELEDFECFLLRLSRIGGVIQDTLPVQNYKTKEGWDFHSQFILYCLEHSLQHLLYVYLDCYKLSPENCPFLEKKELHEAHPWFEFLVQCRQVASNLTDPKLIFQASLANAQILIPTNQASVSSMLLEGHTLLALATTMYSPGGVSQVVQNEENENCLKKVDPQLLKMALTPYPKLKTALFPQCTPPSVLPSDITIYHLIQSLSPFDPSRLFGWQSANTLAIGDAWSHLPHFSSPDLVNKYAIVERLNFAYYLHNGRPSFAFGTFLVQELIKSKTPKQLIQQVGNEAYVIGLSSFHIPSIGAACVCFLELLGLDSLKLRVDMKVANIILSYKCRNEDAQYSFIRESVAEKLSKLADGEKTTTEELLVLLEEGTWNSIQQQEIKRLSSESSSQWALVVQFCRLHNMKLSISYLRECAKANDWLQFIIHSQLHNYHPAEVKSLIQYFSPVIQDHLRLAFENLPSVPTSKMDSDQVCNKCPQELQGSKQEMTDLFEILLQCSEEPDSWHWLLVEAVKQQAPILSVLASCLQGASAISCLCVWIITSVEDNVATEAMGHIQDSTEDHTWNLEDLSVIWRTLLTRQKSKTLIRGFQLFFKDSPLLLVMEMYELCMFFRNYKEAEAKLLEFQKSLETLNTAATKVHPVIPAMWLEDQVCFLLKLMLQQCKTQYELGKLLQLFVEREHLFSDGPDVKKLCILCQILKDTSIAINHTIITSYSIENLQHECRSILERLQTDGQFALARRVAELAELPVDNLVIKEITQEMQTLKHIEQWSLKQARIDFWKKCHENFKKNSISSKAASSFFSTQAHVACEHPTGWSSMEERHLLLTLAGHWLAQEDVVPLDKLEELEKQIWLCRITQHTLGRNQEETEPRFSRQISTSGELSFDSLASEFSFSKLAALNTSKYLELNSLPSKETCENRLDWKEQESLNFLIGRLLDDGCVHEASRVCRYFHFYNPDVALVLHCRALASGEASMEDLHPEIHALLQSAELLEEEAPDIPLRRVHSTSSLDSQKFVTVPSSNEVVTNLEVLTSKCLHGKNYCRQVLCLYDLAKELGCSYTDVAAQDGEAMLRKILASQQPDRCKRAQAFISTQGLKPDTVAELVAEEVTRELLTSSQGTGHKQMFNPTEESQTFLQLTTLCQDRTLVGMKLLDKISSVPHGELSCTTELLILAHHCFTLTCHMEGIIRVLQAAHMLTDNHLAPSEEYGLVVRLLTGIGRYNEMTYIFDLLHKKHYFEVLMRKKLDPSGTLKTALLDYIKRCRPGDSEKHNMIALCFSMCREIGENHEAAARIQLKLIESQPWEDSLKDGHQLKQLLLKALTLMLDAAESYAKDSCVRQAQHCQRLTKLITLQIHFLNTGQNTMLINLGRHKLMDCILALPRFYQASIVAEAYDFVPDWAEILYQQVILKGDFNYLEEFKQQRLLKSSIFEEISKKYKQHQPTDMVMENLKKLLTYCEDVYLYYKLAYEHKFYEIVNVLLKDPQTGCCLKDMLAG
inactive: erlotinib 0.586 | [1] 0.148 | [2] -0.089 | [3] -0.084 | [4] 0.128 | [5] -0.108 | [6] -0.275 | [7] -0.073 | [8] 0.405 | [9] -0.002 | IRAK-1-4 Inhibitor I -0.027 | ibrutinib 0.128 | [10] -0.065 | ralimetinib -0.151 | [11] 0.103 | [12] 0.051 | [13] 0.405 | pinometostat 0.035 | [14] 0.03 | [15] 0.097

SRPRA (UniProt P08240)
inactive: erlotinib -0.01 | [1] 0.061 | [2] 0.073 | [3] 0.007 | [4] 0.054 | [5] -0.048 | [6] 0.063 | [7] 0.003 | [8] 0.001 | [9] 0.006 | IRAK-1-4 Inhibitor I -0.024 | ibrutinib 0.015 | [10] -0.028 | ralimetinib -0.002 | [11] -0.058 | [12] 0.021 | [13] -0.006 | pinometostat -0.001 | [14] -0.033
active: [15] 0.269

TBCD (UniProt Q9BTW9)
Sequence of UniProt Q9BTW9 (Q9BTW9 whole entry, looked up): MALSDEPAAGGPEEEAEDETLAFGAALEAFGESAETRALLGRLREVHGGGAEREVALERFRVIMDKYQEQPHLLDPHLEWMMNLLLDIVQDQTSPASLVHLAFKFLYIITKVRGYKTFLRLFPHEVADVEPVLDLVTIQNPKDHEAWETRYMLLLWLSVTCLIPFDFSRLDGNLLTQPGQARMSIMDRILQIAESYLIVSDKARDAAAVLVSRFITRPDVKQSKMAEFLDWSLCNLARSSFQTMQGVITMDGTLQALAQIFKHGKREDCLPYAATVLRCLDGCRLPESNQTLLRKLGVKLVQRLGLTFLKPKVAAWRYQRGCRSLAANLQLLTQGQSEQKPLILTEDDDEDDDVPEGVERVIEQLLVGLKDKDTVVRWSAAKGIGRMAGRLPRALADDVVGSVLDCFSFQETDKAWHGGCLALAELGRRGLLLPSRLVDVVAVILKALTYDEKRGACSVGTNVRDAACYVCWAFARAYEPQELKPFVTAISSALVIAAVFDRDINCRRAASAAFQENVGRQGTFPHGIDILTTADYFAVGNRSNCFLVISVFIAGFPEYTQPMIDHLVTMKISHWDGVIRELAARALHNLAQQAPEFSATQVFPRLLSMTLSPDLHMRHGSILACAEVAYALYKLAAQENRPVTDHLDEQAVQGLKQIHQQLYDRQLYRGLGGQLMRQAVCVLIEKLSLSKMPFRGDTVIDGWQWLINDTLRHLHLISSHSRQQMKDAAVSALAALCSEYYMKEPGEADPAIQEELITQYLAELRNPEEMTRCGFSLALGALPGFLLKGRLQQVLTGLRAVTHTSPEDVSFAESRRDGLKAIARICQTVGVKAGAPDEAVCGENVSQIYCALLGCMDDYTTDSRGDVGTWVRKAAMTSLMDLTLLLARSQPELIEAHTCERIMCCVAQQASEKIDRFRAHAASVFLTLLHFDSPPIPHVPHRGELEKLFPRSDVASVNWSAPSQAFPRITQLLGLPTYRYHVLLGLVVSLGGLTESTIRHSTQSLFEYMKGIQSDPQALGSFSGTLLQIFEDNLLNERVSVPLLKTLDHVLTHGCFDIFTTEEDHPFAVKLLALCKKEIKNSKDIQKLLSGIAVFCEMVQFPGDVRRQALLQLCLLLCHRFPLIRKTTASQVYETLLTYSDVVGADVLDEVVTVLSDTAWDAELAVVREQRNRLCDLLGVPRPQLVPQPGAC
inactive: erlotinib 0.022 | [1] 0.06 | [2] 0.059 | [3] 0.022 | [4] 0.069 | [5] 0.029 | [6] -0.025 | [7] -0.01 | [8] -0.016 | [9] -0.021 | IRAK-1-4 Inhibitor I 0.019 | ibrutinib -0.019 | [10] -0.004 | ralimetinib 0.01 | [11] -0.034 | [12] -0.083 | [13] 0.01 | pinometostat -0.061 | [14] 0.068 | [15] -0.086

SRP72 (UniProt O76094)
active: [15] -0.547
inactive: erlotinib 0.044 | [1] 0.105 | [2] -0.072 | [3] -0.054 | [4] 0.066 | [5] 0.001 | [6] 0.005 | [7] -0.052 | [8] -0.005 | [9] -0.194 | IRAK-1-4 Inhibitor I -0.119 | ibrutinib -0.03 | [10] -0.025 | ralimetinib 0.104 | [11] -0.121 | [12] -0.275 | [13] 0.062 | pinometostat 0.205 | [14] -0.026

ST6GAL1 (UniProt P15907)
inactive: erlotinib 0.053 | [1] 0.006 | [2] 0.017 | [3] 0.022 | [4] -0.033 | [5] -0.009 | [6] 0.064 | [7] 0.048 | [8] -0.064 | [9] 0.041 | IRAK-1-4 Inhibitor I -0.01 | ibrutinib 0.002 | [10] 0.021 | ralimetinib 0.041 | [11] 0.058 | [12] -0.051 | [13] -0.009 | pinometostat 0.024 | [14] 0.02 | [15] 0.011

SNRNP27 (UniProt Q8WVK2)
Sequence of UniProt Q8WVK2 (Q8WVK2 whole entry, looked up): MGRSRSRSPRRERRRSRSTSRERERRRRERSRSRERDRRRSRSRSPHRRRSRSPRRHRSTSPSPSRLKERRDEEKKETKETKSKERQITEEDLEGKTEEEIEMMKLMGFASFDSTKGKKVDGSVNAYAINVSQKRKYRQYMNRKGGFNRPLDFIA
inactive: erlotinib 0.026 | [1] -0.021 | [2] 0.052 | [3] 0.015 | [4] 0.015 | [5] 0.045 | [6] -0.165 | [7] -0.027 | [8] 0.061 | [9] 0.035 | IRAK-1-4 Inhibitor I 0.033 | ibrutinib 0.002 | [10] -0.03 | ralimetinib -0.118 | [11] 0.018 | [12] 0.035 | [13] 0.054 | pinometostat -0.04 | [14] 0.082 | [15] -0.043

TJP2 isoform 7 (UniProt Q9UDY2)
active: [10] -0.437
inactive: erlotinib 0.116 | [1] 0.06 | [2] -0.042 | [3] 0.006 | [4] 0.029 | [5] -0.201 | [6] 0.008 | [7] -0.006 | [8] -0.08 | [9] 0.001 | IRAK-1-4 Inhibitor I 0.004 | ibrutinib -0.004 | ralimetinib 0.032 | [11] -0.061 | [12] -0.107 | [13] 0.068 | pinometostat 0.003 | [14] 0.017 | [15] 0.05

TJP1 (UniProt Q07157)
active: [10] -0.443
inactive: erlotinib 0.095 | [1] 0.072 | [2] 0.022 | [3] -0.015 | [4] 0.013 | [5] -0.135 | [6] 0.003 | [7] -0.029 | [8] -0.03 | [9] -0.035 | IRAK-1-4 Inhibitor I -0.033 | ibrutinib 0.03 | ralimetinib 0.028 | [11] -0.02 | [12] -0.003 | [13] 0.014 | pinometostat 0.037 | [14] 0.007 | [15] 0.034

TIMM44 (UniProt O43615)
active: [12] -0.399
inactive: erlotinib -0.012 | [1] 0.026 | [2] 0.054 | [3] -0.007 | [4] 0.024 | [5] 0.041 | [6] 0.042 | [7] 0.012 | [8] 0.028 | [9] -0.029 | IRAK-1-4 Inhibitor I 0.066 | ibrutinib -0.061 | [10] -0.065 | ralimetinib -0.039 | [11] -0.171 | [13] 0.006 | pinometostat -0.004 | [14] 0.028 | [15] 0.022

SLC38A2 (UniProt Q96QD8)
Sequence of UniProt Q96QD8 (Q96QD8 whole entry, looked up): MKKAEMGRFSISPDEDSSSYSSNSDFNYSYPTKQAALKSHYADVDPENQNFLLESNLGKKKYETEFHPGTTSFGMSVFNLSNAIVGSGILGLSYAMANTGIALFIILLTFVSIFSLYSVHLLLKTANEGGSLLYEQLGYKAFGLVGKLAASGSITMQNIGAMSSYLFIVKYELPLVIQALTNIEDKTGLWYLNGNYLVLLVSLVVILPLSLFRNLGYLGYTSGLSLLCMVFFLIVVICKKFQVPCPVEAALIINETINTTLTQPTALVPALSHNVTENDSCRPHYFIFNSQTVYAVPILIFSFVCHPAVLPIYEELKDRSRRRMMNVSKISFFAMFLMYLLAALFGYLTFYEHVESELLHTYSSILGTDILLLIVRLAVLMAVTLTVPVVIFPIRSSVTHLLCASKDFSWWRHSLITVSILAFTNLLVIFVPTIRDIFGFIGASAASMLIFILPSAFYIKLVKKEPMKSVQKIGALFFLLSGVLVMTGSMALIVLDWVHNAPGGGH
inactive: erlotinib -0.093 | [1] 0.075 | [2] 0.01 | [3] 0.003 | [4] -0.039 | [5] 0.093 | [6] 0.055 | [7] 0 | [8] -0.009 | [9] 0.048 | IRAK-1-4 Inhibitor I 0.018 | ibrutinib 0.022 | [10] -0.057 | ralimetinib -0.097 | [11] -0.12 | [13] 0.102 | pinometostat -0.053 | [14] 0.019 | [15] 0.01
active: [12] -0.28

SRSF10 (UniProt O75494)
Sequence of UniProt O75494 (O75494 whole entry, looked up): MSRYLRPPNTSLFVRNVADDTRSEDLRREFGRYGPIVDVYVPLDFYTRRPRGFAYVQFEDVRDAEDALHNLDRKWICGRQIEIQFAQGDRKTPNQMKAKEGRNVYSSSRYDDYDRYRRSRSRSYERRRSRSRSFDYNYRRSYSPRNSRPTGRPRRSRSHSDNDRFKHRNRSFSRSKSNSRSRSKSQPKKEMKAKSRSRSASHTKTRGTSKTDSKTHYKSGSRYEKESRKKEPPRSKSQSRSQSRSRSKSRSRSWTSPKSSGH
active: [2] -0.701
inactive: erlotinib 0.004 | [1] -0.284 | [3] 0.035 | [4] -0.044 | [5] 0.048 | [6] -0.148 | [7] -0.022 | [8] 0.063 | [9] -0.135 | IRAK-1-4 Inhibitor I -0.179 | ibrutinib 0.07 | [10] -0.047 | ralimetinib 0.185 | [11] 0.218 | [12] 0.002 | [13] 0.102 | pinometostat 0.418 | [14] 0.205 | [15] -0.396

TBC1D24 (UniProt Q9ULP9)
inactive: erlotinib 0.038 | [1] 0.068 | [2] 0.059 | [3] 0.037 | [4] 0.072 | [5] 0 | [6] 0.048 | [7] 0.053 | [8] 0.042 | [9] 0.157 | IRAK-1-4 Inhibitor I -0.025 | ibrutinib 0.022 | ralimetinib -0.086 | [11] -0.057 | [12] -0.09 | [13] -0.053 | pinometostat 0.04 | [14] 0.047 | [15] 0.142
active: [10] -0.415
